Results as given in PubChem BioAssay (EPA / NIEHS).
Records with an inconclusive call do not appear. Active and inactive are the calls of the source. How the source made its calls, unless noted: active means hit-call score of the fitted dose curve at least 0.9, where 1 is the maximum; inconclusive means response in the unintended direction; inactive means score below 0.9.

Columns and labels:
[1] = molecular target: human Norepinephrine Transporter (NET), SLC6A2 (gene 6530) (UniProt P23975); experiment: NVS_TR_hNET: NovaScreen (NVS) Transporter Assay for human Norepinephrine Transporter (NET) (AID 2283377);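 further: cell-free membrane protein extracted from CHO cells expressing human NET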
Method in brief: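 In this cell-free binding screen, chemicals at 25 uM (duplicate) compete with a radioligand for CHO-derived human NET over 1 hour, with filter-based radiodetection.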

[2] = molecular target: Estrogen receptor (Homo sapiens) (UniProt P03372); experiment: OT_ERa_GFPERaERE_0480: Odyssey Thera (OT) 8-hour HeLa Transcription Induction Assay for Estrogen Receptor (AID 2283381; active means hit-call score of the fitted dose curve at least 0.9, where 1 is the maximum; inactive means score below 0.9)
Method in brief: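 GFP-ERE reporter, HeLa, 8 h exposure. Readout: fluorescence microscopy, high-content image analysis. Fit direction positive vs DMSO negative control.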

[3] = molecular target: Estrogen receptor (Homo sapiens) (UniProt P03372); experiment: OT_ERa_GFPERaERE_0120: Odyssey Thera (OT) 2-hour HeLa Transcription Induction Assay for Estrogen Receptor (AID 2283382)
Method in brief: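 Fluorescence microscopy read-out: inducible fluorescent protein reporter in HeLa cells, imaged 2 h post-dose. Signal increase over DMSO negative control fitted as single primary endpoint via high content image analysis.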

[4] = molecular target: Bile acid receptor (Homo sapiens) (UniProt Q96RI1); experiment: OT_FXR_FXRSRC1_1440: Odyssey Thera (OT) 24-hour HEK293T Protein-Complementation Assay for Farnesoid X receptor/SRC-1 Co-activator (AID 2283384)
Method in brief: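 Fluorescence readout, 24 h post-dose, HEK293T; FXR and SRC-1 fused to complementary reporter fragments, association reconstitutes signal. Positive-direction fit vs DMSO baseline.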

[5] = molecular target: Estrogen receptor beta (Homo sapiens) (UniProt Q92731); experiment: OT_ER_ERbERb_1440: Odyssey Thera (OT) 24-hour HEK293T Protein-Complementation Assay for Estrogen Receptor-beta/-beta Homodimer (AID 2283380);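 further: fluorescence gain from ER beta LBD homodimer complementation read by laser scanning cytometry; scored as signal increase over DMSO baseline for both agonists and antagonists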
Method in brief: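 HEK293T cells stably expressing human ER-beta LBD (aa 310-547) PCA homodimer pair, dosed 24 h; formaldehyde-fixed, Draq5-stained. Readout: increase in nuclear (agonist) or nuclear plus cytoplasmic (antagonist) fluorescence intensity versus DMSO, gain-of-signal fitting.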

[6] = molecular target: Agonist Androgen Response Element (ARE), AR (gene 367) (UniProt P10275); experiment: OT_AR_ARELUC_AG_1440: Odyssey Thera (OT) 24-hour CHO-K1 Luciferase Assay for Agonist Androgen Response Element (ARE) (AID 2283379)
Method in brief: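 Luminescence increase above DMSO, read after a 24 h compound treatment of CHO-K1 cells expressing an androgen response element luciferase reporter, gives the single primary endpoint; concentration-response fitting used the positive direction.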

[7] = molecular target: Retinoic acid receptor RXR-alpha (Homo sapiens) (UniProt P19793); experiment: OT_NURR1_NURR1RXRa_0480: Odyssey Thera (OT) 8-hour HEK293T Protein Complementation Assay for Nurr1/retinoid X receptor (RXR) (AID 2283385)
Method in brief: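 Read-out: fluorescence from protein-fragment complementation between Nurr1 and RXRα in human HEK293T cells, 8 h after dosing. DMSO served as negative control; increased signal counted as activity.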

[8] = molecular target: mouse Estrogen Receptor alpha (Era), Esr1 (gene 13982) (UniProt P19785); experiment: NVS_NR_mERa: NovaScreen (NVS) Nuclear Receptor Binding Assay for mouse Estrogen Receptor alpha (Era) (AID 2283378);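 further: hit means loss of bound radioligand signal relative to DMSO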
Method in brief: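 Extracted mouse Era incubated with tritiated or iodinated radioligand plus test chemical, 18 h. Bound fraction separated on filters, counted by scintillation. DMSO = negative control/baseline; duplicate single-point at 25 uM, then concentration-response follow-up.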

Retinoic acid receptor RXR-alpha (Homo sapiens), sequence (P19793 whole entry, looked up, the tested form may be a part): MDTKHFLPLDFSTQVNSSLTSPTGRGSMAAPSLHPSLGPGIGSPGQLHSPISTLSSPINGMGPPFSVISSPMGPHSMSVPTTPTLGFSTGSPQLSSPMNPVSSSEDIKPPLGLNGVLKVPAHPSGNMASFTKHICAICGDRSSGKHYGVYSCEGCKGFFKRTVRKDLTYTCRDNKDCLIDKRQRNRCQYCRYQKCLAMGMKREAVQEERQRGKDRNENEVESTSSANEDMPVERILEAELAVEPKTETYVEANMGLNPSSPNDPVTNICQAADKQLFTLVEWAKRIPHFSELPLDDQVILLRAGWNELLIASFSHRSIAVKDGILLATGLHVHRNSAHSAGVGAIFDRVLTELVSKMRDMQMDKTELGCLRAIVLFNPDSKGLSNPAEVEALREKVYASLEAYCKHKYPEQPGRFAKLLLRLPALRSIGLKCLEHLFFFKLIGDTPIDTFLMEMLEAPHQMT
Agonist Androgen Response Element (ARE), AR (gene 367), sequence (P10275 whole entry, looked up): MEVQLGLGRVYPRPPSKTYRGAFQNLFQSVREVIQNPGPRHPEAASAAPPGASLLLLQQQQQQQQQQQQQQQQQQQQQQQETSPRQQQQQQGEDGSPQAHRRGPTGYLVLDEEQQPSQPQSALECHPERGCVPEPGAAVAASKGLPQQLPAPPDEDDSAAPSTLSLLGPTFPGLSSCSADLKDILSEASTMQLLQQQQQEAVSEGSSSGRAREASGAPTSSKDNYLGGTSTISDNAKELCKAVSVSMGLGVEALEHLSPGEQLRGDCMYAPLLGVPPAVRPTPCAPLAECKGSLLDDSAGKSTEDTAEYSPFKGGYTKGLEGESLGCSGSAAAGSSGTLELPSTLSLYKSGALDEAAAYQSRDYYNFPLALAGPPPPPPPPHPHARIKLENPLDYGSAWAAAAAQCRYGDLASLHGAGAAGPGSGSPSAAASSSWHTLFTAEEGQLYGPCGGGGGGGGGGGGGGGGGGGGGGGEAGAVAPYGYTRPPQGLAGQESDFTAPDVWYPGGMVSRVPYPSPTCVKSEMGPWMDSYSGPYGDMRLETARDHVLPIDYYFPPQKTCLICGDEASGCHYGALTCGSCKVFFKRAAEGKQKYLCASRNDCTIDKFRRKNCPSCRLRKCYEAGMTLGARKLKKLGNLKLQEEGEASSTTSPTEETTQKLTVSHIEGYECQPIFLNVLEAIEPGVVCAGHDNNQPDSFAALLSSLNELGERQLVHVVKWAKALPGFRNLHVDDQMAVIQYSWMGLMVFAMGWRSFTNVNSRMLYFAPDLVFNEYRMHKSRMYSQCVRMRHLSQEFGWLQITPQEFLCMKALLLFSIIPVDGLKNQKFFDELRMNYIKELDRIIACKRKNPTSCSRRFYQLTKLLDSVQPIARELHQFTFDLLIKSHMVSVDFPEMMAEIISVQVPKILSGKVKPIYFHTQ
Estrogen receptor (Homo sapiens), sequence (P03372 whole entry, looked up): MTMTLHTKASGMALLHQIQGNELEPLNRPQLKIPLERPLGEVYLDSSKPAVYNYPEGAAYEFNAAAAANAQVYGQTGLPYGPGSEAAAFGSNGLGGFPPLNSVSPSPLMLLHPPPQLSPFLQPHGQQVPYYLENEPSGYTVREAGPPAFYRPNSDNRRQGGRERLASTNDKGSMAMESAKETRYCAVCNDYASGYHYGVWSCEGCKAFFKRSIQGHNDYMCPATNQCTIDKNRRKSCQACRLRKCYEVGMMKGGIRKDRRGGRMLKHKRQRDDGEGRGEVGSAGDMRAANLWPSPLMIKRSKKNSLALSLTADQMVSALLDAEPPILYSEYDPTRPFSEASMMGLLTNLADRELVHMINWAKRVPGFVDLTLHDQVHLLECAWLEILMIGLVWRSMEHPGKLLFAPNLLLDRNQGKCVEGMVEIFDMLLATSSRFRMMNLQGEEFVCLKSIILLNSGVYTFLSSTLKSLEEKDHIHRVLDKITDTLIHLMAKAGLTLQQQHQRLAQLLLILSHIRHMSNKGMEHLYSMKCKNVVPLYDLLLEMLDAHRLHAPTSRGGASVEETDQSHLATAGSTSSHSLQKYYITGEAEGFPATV
mouse Estrogen Receptor alpha (Era), Esr1 (gene 13982), sequence (P19785 whole entry, looked up): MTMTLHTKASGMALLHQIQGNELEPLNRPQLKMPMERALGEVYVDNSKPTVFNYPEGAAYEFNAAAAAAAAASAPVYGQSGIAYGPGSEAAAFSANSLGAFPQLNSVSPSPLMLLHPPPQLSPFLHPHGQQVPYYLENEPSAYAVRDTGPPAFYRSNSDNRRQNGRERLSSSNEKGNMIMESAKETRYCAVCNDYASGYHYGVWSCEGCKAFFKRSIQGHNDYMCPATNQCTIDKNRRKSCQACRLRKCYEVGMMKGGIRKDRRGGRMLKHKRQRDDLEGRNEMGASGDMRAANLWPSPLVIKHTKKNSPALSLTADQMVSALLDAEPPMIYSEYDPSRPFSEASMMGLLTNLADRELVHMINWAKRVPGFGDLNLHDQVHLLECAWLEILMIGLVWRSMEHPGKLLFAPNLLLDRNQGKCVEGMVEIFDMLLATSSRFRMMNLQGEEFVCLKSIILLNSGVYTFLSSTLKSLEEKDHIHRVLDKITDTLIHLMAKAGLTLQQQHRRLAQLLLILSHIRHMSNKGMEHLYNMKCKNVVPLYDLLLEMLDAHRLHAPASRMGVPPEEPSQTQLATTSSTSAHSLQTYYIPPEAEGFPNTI
Estrogen receptor beta (Homo sapiens), sequence (Q92731 whole entry, looked up, the tested form may be a part): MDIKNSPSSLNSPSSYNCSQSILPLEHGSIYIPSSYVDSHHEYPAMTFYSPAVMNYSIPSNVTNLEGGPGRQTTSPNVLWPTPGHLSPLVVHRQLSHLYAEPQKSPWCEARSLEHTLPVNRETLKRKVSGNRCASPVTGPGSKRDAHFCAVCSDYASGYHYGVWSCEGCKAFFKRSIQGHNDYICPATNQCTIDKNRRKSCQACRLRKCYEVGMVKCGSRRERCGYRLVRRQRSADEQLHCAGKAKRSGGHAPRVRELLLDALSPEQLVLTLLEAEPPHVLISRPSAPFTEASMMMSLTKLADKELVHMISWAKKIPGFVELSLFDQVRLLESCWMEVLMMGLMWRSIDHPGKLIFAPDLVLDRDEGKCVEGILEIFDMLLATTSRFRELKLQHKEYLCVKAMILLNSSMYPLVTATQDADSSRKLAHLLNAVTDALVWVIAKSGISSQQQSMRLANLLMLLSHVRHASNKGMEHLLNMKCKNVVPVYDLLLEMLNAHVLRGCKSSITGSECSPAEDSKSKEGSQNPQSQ
Bile acid receptor (Homo sapiens), sequence (Q96RI1 whole entry, looked up, the tested form may be a part): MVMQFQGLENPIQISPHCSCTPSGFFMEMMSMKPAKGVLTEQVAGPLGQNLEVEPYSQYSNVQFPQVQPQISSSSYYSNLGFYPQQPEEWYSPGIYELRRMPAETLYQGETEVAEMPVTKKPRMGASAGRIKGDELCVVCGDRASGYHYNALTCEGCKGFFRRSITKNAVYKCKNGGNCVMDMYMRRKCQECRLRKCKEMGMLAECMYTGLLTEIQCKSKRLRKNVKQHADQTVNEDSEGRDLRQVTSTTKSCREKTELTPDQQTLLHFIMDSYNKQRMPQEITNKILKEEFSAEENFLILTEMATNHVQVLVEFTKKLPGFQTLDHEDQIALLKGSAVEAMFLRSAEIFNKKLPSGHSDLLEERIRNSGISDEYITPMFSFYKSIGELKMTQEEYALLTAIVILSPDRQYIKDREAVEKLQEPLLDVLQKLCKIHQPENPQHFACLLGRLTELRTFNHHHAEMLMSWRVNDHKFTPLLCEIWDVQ
human Norepinephrine Transporter (NET), SLC6A2 (gene 6530), sequence (P23975 whole entry, looked up): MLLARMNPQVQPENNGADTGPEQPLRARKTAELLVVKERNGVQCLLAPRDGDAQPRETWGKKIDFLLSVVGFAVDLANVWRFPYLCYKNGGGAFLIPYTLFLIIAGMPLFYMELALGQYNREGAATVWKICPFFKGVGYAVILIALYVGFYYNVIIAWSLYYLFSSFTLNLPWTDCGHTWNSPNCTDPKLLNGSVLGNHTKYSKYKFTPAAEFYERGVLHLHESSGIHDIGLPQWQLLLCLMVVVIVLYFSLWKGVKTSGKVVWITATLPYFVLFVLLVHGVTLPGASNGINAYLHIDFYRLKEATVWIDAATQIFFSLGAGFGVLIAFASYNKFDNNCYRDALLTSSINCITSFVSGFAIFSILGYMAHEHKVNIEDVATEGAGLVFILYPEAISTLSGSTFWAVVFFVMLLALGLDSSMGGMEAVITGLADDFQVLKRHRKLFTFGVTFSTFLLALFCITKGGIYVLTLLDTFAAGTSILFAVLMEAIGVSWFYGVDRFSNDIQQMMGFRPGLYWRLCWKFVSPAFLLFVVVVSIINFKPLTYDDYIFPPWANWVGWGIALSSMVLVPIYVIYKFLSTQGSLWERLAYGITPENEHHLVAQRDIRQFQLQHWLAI

With Cc1cc(C)n(CO)n1 as the compound, how does the outcome [1] read?
Its outcome is “inactive”.

And the outcome [2]?
The outcome was “inactive”.

What about the outcome [3] of the same compound?
The outcome was “inactive”.

And the outcome [4]?
The outcome was “inactive”.

What does the source list for CCCCCC(=O)OCC?
outcome [5]: inactive; outcome [2]: inactive; outcome [3]: inactive; outcome [4]: inactive

For CCCCC(CC)COC(=O)/C=C/c1ccc(OC)cc1 (stereo not given), which outcome [6] is on record?
Its outcome is “inactive”.

What about the outcome [2] of the same compound?
Its outcome is “inactive”.

And the outcome [3]?
Its outcome is “inactive”.

And the outcome [7]?
Its outcome is “inactive”.

For O=C(O)CCC(=O)O, which outcome [2] is on record?
The outcome was “inactive”.

What about the outcome [3] of the same compound?
The outcome was “inactive”.

Which results are given for Cc1ccc(C)c(OCCCC(C)(C)C(=O)O)c1?
outcome [6]: inactive; outcome [5]: inactive; outcome [2]: inactive; outcome [3]: inactive; outcome [4]: inactive

How did the outcome [2] turn out when Fc1ccc(Br)cc1 was run?
The outcome was “inactive”.

And the outcome [3]?
Its outcome is “inactive”.

What about the outcome [7] of the same compound?
Its outcome is “inactive”.

With CCCCCCCCCCCCCC(=O)OC(C)C as the compound, how does the AC50 [6] read?
Its AC50 is 3.48 µM (active).

What about the outcome [5] of the same compound?
Its outcome is “inactive”.

What about the outcome [2] of the same compound?
Its outcome is “inactive”.

And the outcome [3]?
Its outcome is “inactive”.

And the outcome [7]?
The outcome was “inactive”.

How did the outcome [5] turn out when CC(=O)OC(C)c1ccccc1 (stereo not given) was run?
Its outcome is “inactive”.

And the outcome [2]?
The outcome was “inactive”.

And the outcome [3]?
Its outcome is “inactive”.

COc1cc(O)c(C(=O)c2ccccc2)cc1S(=O)(=O)O was tested. Which outcome [6] did it give?
The outcome was “inactive”.

What about the outcome [5] of the same compound?
The outcome was “inactive”.

What about the outcome [2] of the same compound?
The outcome was “inactive”.

And the outcome [3]?
Its outcome is “inactive”.

With O=C(Oc1ccccc1)c1ccccc1O as the compound, how does the outcome [2] read?
Its outcome is “inactive”.

And the outcome [3]?
Its outcome is “inactive”.

And the outcome [7]?
Its outcome is “inactive”.

For CCOC(=O)c1ccccc1C, which AC50 [5] is on record?
Its AC50 is 29.4 µM (active).

And the outcome [2]?
The outcome was “inactive”.

And the outcome [3]?
The outcome was “inactive”.

What about the outcome [7] of the same compound?
Its outcome is “inactive”.

Which outcome [5] does the source give for O=C(O)C1CCC(C(=O)O)CC1 (stereo not given) here?
Its outcome is “inactive”.

And the outcome [2]?
The outcome was “inactive”.

What about the outcome [3] of the same compound?
Its outcome is “inactive”.

What does the source list for CC(C)=CCCC(C)=CC#N?
outcome [8]: inactive; outcome [2]: inactive; outcome [3]: inactive; outcome [7]: inactive

How did the outcome [5] turn out when CCCCC(CC)COS(=O)(=O)O (stereo not given) was run?
The outcome was “inactive”.

What about the outcome [2] of the same compound?
Its outcome is “inactive”.

And the outcome [3]?
Its outcome is “inactive”.

How did the outcome [2] turn out when CCC(C)(O)CCCC(C)C (stereo not given) was run?
Its outcome is “inactive”.

And the outcome [3]?
Its outcome is “inactive”.

And the outcome [4]?
Its outcome is “inactive”.

What does the source list for CC(=O)OCc1ccccc1?
outcome [6]: inactive; outcome [5]: inactive; outcome [2]: inactive; outcome [3]: inactive; outcome [7]: inactive

For CC1(C)[C@@H]2CC[C@@]1(C)C(=O)C2, which outcome [5] is on record?
Its outcome is “inactive”.

And the outcome [2]?
Its outcome is “inactive”.

What about the outcome [3] of the same compound?
The outcome was “inactive”.

And the outcome [7]?
The outcome was “inactive”.

How did the outcome [5] turn out when C1CNCCN1 was run?
Its outcome is “inactive”.

What about the outcome [2] of the same compound?
The outcome was “inactive”.

And the outcome [3]?
The outcome was “inactive”.

For CCCCCCCCCC(C)=O, which outcome [6] is on record?
Its outcome is “inactive”.

And the outcome [5]?
The outcome was “inactive”.

And the outcome [2]?
The outcome was “inactive”.

And the outcome [3]?
Its outcome is “inactive”.

For CC(=O)c1ccccc1O, which outcome [2] is on record?
Its outcome is “inactive”.

And the outcome [3]?
Its outcome is “inactive”.

For C=C[Si](OCCOC)(OCCOC)OCCOC, which AC50 [8] is on record?
The AC50 was 10.5 µM (active).

What about the outcome [2] of the same compound?
The outcome was “inactive”.

And the outcome [3]?
Its outcome is “inactive”.

Which results are given for Cc1c(C(=O)c2c[nH]n(C)c2=O)ccc(S(C)(=O)=O)c1C1=NOCC1?
outcome [6]: inactive; outcome [5]: inactive; outcome [2]: inactive; outcome [3]: inactive; outcome [7]: inactive

With CCOC(=O)C1=NOC(c2ccccc2)(c2ccccc2)C1 as the compound, how does the outcome [5] read?
Its outcome is “inactive”.

What about the outcome [2] of the same compound?
The outcome was “inactive”.

What about the outcome [3] of the same compound?
Its outcome is “inactive”.

And the outcome [4]?
Its outcome is “inactive”.

What about the outcome [7] of the same compound?
The outcome was “inactive”.

CCCCNC(=S)NCCCC was tested. Which outcome [5] did it give?
Its outcome is “inactive”.

What about the outcome [2] of the same compound?
Its outcome is “inactive”.

What about the outcome [3] of the same compound?
The outcome was “inactive”.

And the outcome [4]?
The outcome was “inactive”.

And the outcome [7]?
The outcome was “inactive”.

Which outcome [5] does the source give for NC(=O)Nc1ccccc1 here?
The outcome was “inactive”.

And the outcome [2]?
The outcome was “inactive”.

What about the outcome [3] of the same compound?
The outcome was “inactive”.

What about the outcome [7] of the same compound?
Its outcome is “inactive”.

For CCCCOCCOC(=O)COc1ccc(Cl)cc1Cl, which outcome [5] is on record?
Its outcome is “inactive”.

What about the outcome [2] of the same compound?
The outcome was “inactive”.

And the outcome [3]?
The outcome was “inactive”.

What about the outcome [7] of the same compound?
The outcome was “inactive”.

With N#Cc1ccc(C(c2ccc(C#N)cc2)n2cncn2)cc1 as the compound, how does the outcome [6] read?
The outcome was “inactive”.

And the outcome [5]?
The outcome was “inactive”.

And the outcome [2]?
Its outcome is “inactive”.

What about the outcome [3] of the same compound?
The outcome was “inactive”.

And the outcome [4]?
The outcome was “inactive”.

And the outcome [7]?
The outcome was “inactive”.

CC(=O)OC1CCCCC1C(C)(C)C (stereo not given) was tested. Which outcome [6] did it give?
The outcome was “inactive”.

And the outcome [5]?
Its outcome is “inactive”.

And the outcome [2]?
The outcome was “inactive”.

And the outcome [3]?
Its outcome is “inactive”.

What about the outcome [7] of the same compound?
Its outcome is “inactive”.

CC1=CCC2CC1C2(C)C (stereo not given) was tested. Which outcome [5] did it give?
The outcome was “inactive”.

And the outcome [2]?
Its outcome is “inactive”.

What about the outcome [3] of the same compound?
The outcome was “inactive”.

How did the AC50 [5] turn out when C=C[C@@]1(C)CC(=O)[C@]2(O)[C@@]3(C)[C@@H](O)CCC(C)(C)[C@@H]3[C@H](O)[C@H](OC(C)=O)[C@@]2(C)O1 was run?
Its AC50 is 27.4 µM (active).

What about the AC50 [2] of the same compound?
Its AC50 is 89.1 µM (active).

What about the outcome [3] of the same compound?
Its outcome is “inactive”.

And the AC50 [7]?
The AC50 was 0.183 µM (active).

Which results are given for CC(=O)/C=C/C1C(C)=CCCC1(C)C (stereo not given)?
outcome [2]: inactive; outcome [3]: inactive; outcome [7]: inactive

How did the outcome [5] turn out when CCCC=C(C=O)CC was run?
The outcome was “inactive”.

What about the outcome [2] of the same compound?
The outcome was “inactive”.

What about the outcome [3] of the same compound?
The outcome was “inactive”.

With O=C(O)c1ccc2c(c1)C(=O)OC2=O as the compound, how does the outcome [6] read?
The outcome was “inactive”.

And the outcome [5]?
Its outcome is “inactive”.

What about the outcome [2] of the same compound?
The outcome was “inactive”.

What about the AC50 [3] of the same compound?
The AC50 was 22.6 µM (active).

What about the outcome [4] of the same compound?
The outcome was “inactive”.

And the outcome [7]?
Its outcome is “inactive”.

CCC[Si](OC)(OC)OC was tested. Which outcome [6] did it give?
The outcome was “inactive”.

What about the outcome [5] of the same compound?
The outcome was “inactive”.

And the outcome [2]?
The outcome was “inactive”.

And the outcome [3]?
Its outcome is “inactive”.

What about the outcome [4] of the same compound?
Its outcome is “inactive”.

And the outcome [7]?
The outcome was “inactive”.

Which outcome [8] does the source give for CC(C)(c1ccccc1)c1ccc(Nc2ccc(C(C)(C)c3ccccc3)cc2)cc1 here?
The outcome was “inactive”.

And the outcome [2]?
Its outcome is “inactive”.

What about the outcome [3] of the same compound?
The outcome was “inactive”.

What about the outcome [7] of the same compound?
Its outcome is “inactive”.

Which results are given for CCCCC(C=O)CC (stereo not given)?
outcome [5]: inactive; outcome [2]: inactive; outcome [3]: inactive

How did the outcome [6] turn out when CN(C)Cc1cc(CN(C)C)c(O)c(CN(C)C)c1 was run?
The outcome was “inactive”.

And the outcome [2]?
Its outcome is “inactive”.

What about the outcome [3] of the same compound?
The outcome was “inactive”.

And the outcome [4]?
The outcome was “inactive”.

With CCC1COC(=O)O1 (stereo not given) as the compound, how does the outcome [2] read?
Its outcome is “inactive”.

And the outcome [3]?
The outcome was “inactive”.

What about the outcome [4] of the same compound?
Its outcome is “inactive”.

What about the outcome [7] of the same compound?
The outcome was “inactive”.

Which outcome [2] does the source give for O=C(OCCc1ccccc1)c1ccccc1 here?
Its outcome is “inactive”.

And the outcome [3]?
Its outcome is “inactive”.

With CCCCCCCCC(CO)CCCCCC (stereo not given) as the compound, how does the outcome [5] read?
Its outcome is “inactive”.

What about the outcome [2] of the same compound?
The outcome was “inactive”.

What about the AC50 [3] of the same compound?
The AC50 was 17.7 µM (active).

What about the outcome [4] of the same compound?
The outcome was “inactive”.
